Most compounds without a hit are left out; they make up all but 2.5% or so of the library.
HDAC3 inhib = inhibitors of human histone deacetylase 3; O15379; 320,000 tested, 0.15% active; inhibition, % at 8.3 µM; recombinant HDAC3, fluorogenic peptide/trypsin coupled, fluorescence; in the data active = inhibition above about 26%, passing the limit was not always enough; inconclusive = no clear call, values can overlap the other calls
Target sequence (O15379 whole entry, looked up): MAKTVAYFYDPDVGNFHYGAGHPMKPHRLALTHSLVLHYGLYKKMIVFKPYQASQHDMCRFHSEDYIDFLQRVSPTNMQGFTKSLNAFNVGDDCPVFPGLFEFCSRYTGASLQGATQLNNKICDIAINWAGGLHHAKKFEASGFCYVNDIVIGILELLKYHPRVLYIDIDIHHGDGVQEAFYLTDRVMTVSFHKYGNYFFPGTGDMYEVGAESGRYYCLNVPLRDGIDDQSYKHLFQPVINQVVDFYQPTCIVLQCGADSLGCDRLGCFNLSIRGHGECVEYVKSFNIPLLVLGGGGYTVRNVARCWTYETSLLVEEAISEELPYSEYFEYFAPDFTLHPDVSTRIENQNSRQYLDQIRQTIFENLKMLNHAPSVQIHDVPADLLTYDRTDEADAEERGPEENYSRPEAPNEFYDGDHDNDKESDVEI
PHOSPHO1 inh = PHOSPHO1 (human) inhibition | recombinant PHOSPHO1, absorbance phosphatase assay | AID 1565 | inhibition, % at 13.3 µM | 290,000 tested, 1.1% active | Q8TCT1; in the data active = inhibition above about 60%
UBC9 SUMO inh = inhibitors of human SUMOylation (UBC9); inhibition, % at 35 µM; AID 2006; HTRF SUMOylation assay, SAE1/SAE2 + UBC9, in vitro; 290,000 tested, 0.36% active; P63279; in the data active = inhibition above about 50%, passing the limit was not always enough; inconclusive = no clear call, values can overlap the other calls
Target sequence (P63279 whole entry, looked up): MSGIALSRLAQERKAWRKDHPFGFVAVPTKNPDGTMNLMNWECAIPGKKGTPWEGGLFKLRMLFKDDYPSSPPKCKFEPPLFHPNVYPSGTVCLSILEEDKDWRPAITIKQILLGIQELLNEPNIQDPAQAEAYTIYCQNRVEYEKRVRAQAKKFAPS
G6PDH counter = L. mesenteroides G6PDH inhibition counter-screen | Purified L. mesenteroides G6PDH, diaphorase/resazurin coupled fluorescence, 45 min | inhibition, % at 5 µM | 200,000 tested, 0.12% active; in the data active = inhibition above about 50%
p97 ATPase inh = inhibitors of human p97 ATPase. P55072. 220,000 tested, 0.42% active. inhibition, % at 8 µM. recombinant p97 ATPase, Kinase-Glo ATP luminescence, 3 h; in the data active = inhibition above about 15%;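 also: 0% = DMSO vehicle and 100% = wells lacking enzyme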
M18AAP inhibitor = blocks P. falciparum M18 aspartyl aminopeptidase | recombinant PfM18AAP, H-Glu-NHMec fluorogenic cleavage | inhibition, % at 7.35 µM | 290,000 tested, 1.2% active | AID 1822;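 active = inhibition above the campaign mean inhibition over all tested compounds plus 3 SD, cut at about 28% in these data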;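 also: 0% = plate median of test compound wells and 100% = 2 mM ZnCl2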
* hit, by the source's call; ? = inconclusive; · = no result given.

SMILES	HDAC3 inhib	PHOSPHO1 inh	UBC9 SUMO inh	G6PDH counter	p97 ATPase inh	M18AAP inhibitor
C=CCOc1ccc(/C=C2/C(=O)ON=C2C)cc1OC	1	15	8	·	·	30*
Cc1c(Cl)c(-c2n[nH]c(=S)n2-c2ccc(F)cc2)nn1C	8	101*	14	0	6	8
CCCN(CC(=O)Nc1ccccc1OC)C(=O)CCC(=O)c1ccc(OCC)cc1	-1	·	·	·	·	·
COc1ccc(C2CC(=O)N3CN(c4ccccc4F)CSC3=C2C#N)cc1OC (configuration not stated)	12	90*	35	11	3	17
FC(F)Oc1ccc(-c2csc(NNC3=NCCCCC3)n2)cc1	4	61*	-4	4	1	13
Cc1[nH]c2ccc(-c3nnc(SCC(=O)c4ccc(F)cc4)o3)cc2c1C	4	87*	-2	-4	1	-18
CCN(CC(=O)Nc1ccc(NC(C)=O)cc1)C(=O)Cc1ccc(S(=O)(=O)N2CCOCC2)s1	-4	·	·	·	·	·
O=C(NNC(=O)c1ccccc1O)c1cccc(Br)c1	-1	3	12	·	·	30*
C=CCn1c(C)cc(C(=O)CSc2nc(N)cc(N)n2)c1C	2	-80	13	7	8	8
CCN(c1ccccc1)S(=O)(=O)c1ccc(Cl)c(NC(=O)CNCc2ccccc2OC)c1	7	·	·	·	·	·
COc1ccc2c(c1OC)C(=O)OC2CC(=O)c1ccc(O)cc1 (configuration not stated)	12	10	5	11	8	3
O=C(CSc1nnc(Nc2ccccc2)s1)NCc1ccco1	17	25	20	5	3	-2
CCOc1ccccc1NC(=O)CSc1nnc(CNC(=O)c2c(F)cccc2Cl)o1	-4	33	-2	·	·	-7
COCCCNC(=O)c1ccc(N2CCCC2)c(NS(=O)(=O)c2ccc(C)cc2)c1	4	64*	16	5	-3	6
CCOc1ccccc1C1C(C#N)=C(N)SC(N)=C1C#N	5	70*	-11	2	3	6
OCCN1CCN(c2ncnc3sc4c(c23)CCCC4)CC1	4	·	6	·	·	5
O=C(O)CC(c1ccccc1)n1cccc1 (configuration not stated)	-6	87*	23	2	6	-1
CCC(C)c1ccccc1N1CC(C(=O)NCCCn2nc(C)cc2C)CC1=O (configuration not stated)	2	·	·	·	·	·
O=C(NNc1nc2c(F)cc(F)cc2s1)C1COc2ccccc2O1 (configuration not stated)	1	32	-16	8	-5	0
Cn1c(-c2sc3cc(C(F)(F)F)cnc3c2-c2ccccn2)n[nH]c1=S	5	-97	21	12	1	3
Cc1cc(N=NC(=O)c2ccccc2O)c2ccccc2c1O	4	70*	10	14	8	-1
Cc1ccc2cc3c(N)c(C(=O)N4CCOCC4)sc3nc2c1	3	61*	19	2	10	-57
CC1(C)Cc2c(sc3[nH]c(=S)n(Cc4ccccc4)c(=O)c23)CO1	1	76*	23	-2	-1	-2
S=C(NN=C1C2CC3CC(C2)CC1C3)Nc1ccccc1	9	92*	6	-1	-1	8
Cc1cc(C)n2nc(C(=O)OCC(=O)N3C(C)CCCC3C)nc2n1 (configuration not stated)	7	·	·	·	·	·
SMILES	HDAC3 inhib	PHOSPHO1 inh	UBC9 SUMO inh	G6PDH counter	p97 ATPase inh	M18AAP inhibitor
Cc1nc2sc(C(c3ccco3)N3CCC(C)CC3)c(O)n2n1 (configuration not stated)	·	-5	-5	3	0	7
CSC1=NC2C(N1)N(C)C(=O)N2C (configuration not stated)	5	78*	0	6	5	-14
CC(C)=CCN1CCN(Cc2ccc(Sc3nncn3C)o2)CC1CCO (configuration not stated)	1	32	-6	2	3	-6
CCc1n[nH]c(=S)n1/N=C/c1cc(Br)c(O)c(OC)c1	12	50	-7	·	4	23
COc1cccc(-n2cnnc2SC(C)C(=O)NC2CCCC2)c1 (configuration not stated)	-4	·	·	·	·	·
COc1ccccc1C(=O)NNC(=O)C1CCCO1 (configuration not stated)	-4	43	-2	·	·	-1
CC(Sc1nnc(-c2cccs2)n1N)C(=O)NCC1CCCO1 (configuration not stated)	-2	·	·	·	·	·
Brc1ccc(-c2nn3c(-c4ccco4)nnc3s2)o1	12	99*	11	7	-3	13
CCNC(=O)COc1ccc(Br)cc1Cl	-3	21	2	-5	4	-3
CC(=O)OC1C(N2CCCCC2)c2c(ccc(/C=C/C(=O)N3CCCCC3)c2O)OC1(C)C (configuration not stated)	6	16	18	16	3	-8
Cc1ccc(C(=O)O)cc1-c1ccc(/C=C2\SC(=O)N(CC(=O)Nc3ccccc3)C2=O)o1	7	-81	85*	9	13	-6
CCOc1ccc(C(=S)N2CCCC2)cc1	-3	17	10	-1	-2	-4
Cc1cccc2c(N=Nc3ccc(S(=O)(=O)Nc4ccc(Cl)cc4)cc3[N+](=O)[O-])c(O)[nH]c12	4	-5	68*	7	3	5
O=C(Oc1ccc(C(=S)N2CCOCC2)cc1Br)c1cc(Cl)ccc1Cl	9	8	-24	1	-1	5
COC(=O)c1ccc(C2/C(=C(\O)c3ccc4c(c3)OCCO4)C(=O)C(=O)N2CCCN2CCOCC2)cc1 (configuration not stated)	-7	33	8	·	·	9
O=C1c2c(O)cc(O)cc2O[C@H](c2ccc(O)c(O)c2)[C@H]1O	2	·	·	·	4	79*
Cc1sc(/N=C/c2ccccc2O)c(C#N)c1C	0	17	17	-2	-1	36*
COc1ccc(S(=O)(=O)N2CCC(O)(c3ccc(Cl)cc3)CC2)cc1OC	-5	64*	-13	·	-3	2
COC(c1ccccc1)c1nnc(CCC(=O)NC2C3CC4CC(C3)CC2C4)o1 (configuration not stated)	13	60*	0	19	4	2
COc1ccccc1C(=O)Nc1nnc(SCC(=O)NCC2CCCO2)s1 (configuration not stated)	0	13	15	·	·	0
Clc1ccc(OCc2nnc(SCc3nc4ccccc4[nH]3)n2Cc2ccco2)cc1	1	74*	-23	5	2	5
CCNCc1ccccc1OCc1ccccc1	4	69*	5	5	1	0
O=C1CN(C(=O)CSc2nnc(-c3ccccc3)n2Cc2ccc3c(c2)OCO3)c2ccccc2N1	0	69*	4	-2	5	6
N#Cc1cnn2c(-c3ccccc3)ccnc12	-35	-31	50*	3	8	-9
Clc1ccc(N=c2ssnc2Cl)cc1	14	89*	2	3	2	17
CCCCN(CC)C(=O)c1oc2ccc(S(=O)(=O)N3CCCC3)cc2c1C	0	-16	·	·	·	-3
CCCC(C(=O)O)n1c(O)c(C=C2N=c3ccccc3=N2)sc1=S (configuration not stated)	7	41	8	·	2	30*
CC(=O)C1=C(C)NC(SCC(=O)Nc2nccs2)=C(C#N)C1c1ccccc1Cl (configuration not stated)	4	-14	10	13	7	8
